# From the supplement of paper PMC8728848
# Shown is part of a subset that was picked to be rich in the strongest signals.
# B1: MpL2 (Macrolepiota procera) (protein)
# chain: MSTQVSSGQTYKITNVKAGTVIDLSGEDNKSIIGYPYHSGKNQQWTFNWTGKAWTLRSASSGSYLGIEGTPADGTRLVAVNDPFEWHIWRDEANENAFRIFVPFTNYNLRLSGYGDTTPGTPVQLWWTWEGLHQTWTIDRP
# How the values were obtained:
# Experiment in all cases: glycan array binding signal (z-score within array); higher = stronger binding
# Conditions in all cases: glycan notation: IUPAC condensed, linker removed; mutation: D109R
# [1] = molecular target: Gal(b1-4)GlcNAc(b1-3)Gal(b1-4)GlcNAc(b1-3)Gal(b1-4)GlcNAc(b1-3)Gal(b1-4)GlcNAc(b1-2)[Gal(b1-4)GlcNAc(b1-3)Gal(b1-4)GlcNAc(b1-3)Gal(b1-4)GlcNAc(b1-3)Gal(b1-4)GlcNAc(b1-6)]Man(a1-6)[Gal(b1-4)GlcNAc(b1-3)Gal(b1-4)GlcNAc(b1-3)Gal(b1-4)GlcNAc(b1-3)Gal(b1-4)GlcNAc(b1-2)Man(a1-3)]Man(b1-4)GlcNAc(b1-4)[Fuc(a1-6)]GlcNAc
# Procedure, shortened: (§1)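 Columns mapping to the same glycan were averaged after glycan names were converted to IUPAC-condensed notation. The data come from 3228 arrays in the Consortium for Functional Glycomics database, limited to those with an available protein sequence. Binding is reported as a within-array Z-score averaged across arrays of one protein sequence and across linkers.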
# [2] = molecular target: Gal(b1-4)GlcNAc(b1-3)Gal(b1-4)GlcNAc(b1-3)Gal(b1-4)GlcNAc(b1-3)Gal(b1-4)GlcNAc(b1-3)Gal(b1-4)GlcNAc(b1-2)Man(a1-3)[Gal(b1-4)GlcNAc(b1-3)Gal(b1-4)GlcNAc(b1-3)Gal(b1-4)GlcNAc(b1-3)Gal(b1-4)GlcNAc(b1-3)Gal(b1-4)GlcNAc(b1-2)Man(a1-6)]Man(b1-4)GlcNAc(b1-4)GlcNAc
# Procedure, shortened: as §1
# [3] = molecular target: Gal(b1-4)GlcNAc(b1-3)Gal(b1-4)GlcNAc(b1-3)Gal(b1-4)GlcNAc(b1-3)Gal(b1-4)GlcNAc(b1-3)Gal(b1-4)GlcNAc(b1-2)[Gal(b1-4)GlcNAc(b1-3)Gal(b1-4)GlcNAc(b1-3)Gal(b1-4)GlcNAc(b1-3)Gal(b1-4)GlcNAc(b1-3)Gal(b1-4)GlcNAc(b1-6)]Man(a1-6)[Gal(b1-4)GlcNAc(b1-3)Gal(b1-4)GlcNAc(b1-3)Gal(b1-4)GlcNAc(b1-3)Gal(b1-4)GlcNAc(b1-3)Gal(b1-4)GlcNAc(b1-2)Man(a1-3)]Man(b1-4)GlcNAc(b1-4)[Fuc(a1-6)]GlcNAc
# Procedure, shortened: as §1
# Gal3S(b1-3)GlcNAc = molecular target: Gal3S(b1-3)GlcNAc
# Procedure, shortened: as §1
# Gal6P(b1-4)GlcNAc = molecular target: Gal6P(b1-4)GlcNAc
# Procedure, shortened: as §1
# GalNAc(b1-3)GalNAc = molecular target: GalNAc(b1-3)GalNAc
# Procedure, shortened: as §1
# [4] = molecular target: GalNAc(b1-4)GlcNAc(b1-3)GalNAc(b1-4)GlcNAc
# Procedure, shortened: as §1
# GalNAc3S(b1-4)GlcNAc3S = molecular target: GalNAc3S(b1-4)GlcNAc3S
# Procedure, shortened: as §1
# [5] = molecular target: GalNAc3S(b1-4)[Fuc(a1-3)]GlcNAc
# Procedure, shortened: as §1
# [6] = molecular target: GlcNAc(a1-6)Gal(b1-4)GlcNAc
# Procedure, shortened: as §1
# [7] = molecular target: GlcNAc(b1-4)GlcNAc(b1-4)GlcNAc
# Procedure, shortened: as §1
# [8] = molecular target: GlcNAc(b1-4)GlcNAc(b1-4)GlcNAc(b1-4)GlcNAc(b1-4)GlcNAc
# Procedure, shortened: as §1
# [9] = molecular target: GlcNAc6S(b1-3)Gal(b1-4)GlcNAc
# Procedure, shortened: as §1
# MurNAc(b1-4)GlcNAc = molecular target: MurNAc(b1-4)GlcNAc
# Procedure, shortened: as §1
# [10] = molecular target: Neu5Ac(a2-3)Gal(b1-3)GalNAc(b1-3)Gal(a1-4)Gal(b1-4)Glc
# Procedure, shortened: as §1
# [11] = molecular target: Neu5Ac(a2-3)Gal(b1-4)GlcNAc(b1-2)Man(a1-3)[Neu5Ac(a2-3)Gal(b1-4)GlcNAc(b1-2)Man(a1-6)]Man(b1-4)GlcNAc(b1-4)[Fuc(a1-6)]GlcNAc
# Procedure, shortened: as §1
# [12] = molecular target: Neu5Ac(a2-6)Gal(b1-4)GlcNAc(b1-2)Man(a1-3)[Neu5Ac(a2-3)Gal(b1-4)GlcNAc(b1-2)Man(a1-6)]Man(b1-4)GlcNAc(b1-4)GlcNAc
# Procedure, shortened: as §1
# [13] = molecular target: Neu5Ac(a2-6)Gal(b1-4)GlcNAc(b1-2)Man(a1-3)[Neu5Ac(a2-6)Gal(b1-4)GlcNAc(b1-2)Man(a1-6)]Man(b1-4)GlcNAc(b1-4)[Fuc(a1-6)]GlcNAc
# Procedure, shortened: as §1
# [14] = molecular target: Neu5Ac(a2-6)Gal(b1-4)GlcNAc(b1-3)Gal(b1-4)GlcNAc(b1-3)GalNAc
# Procedure, shortened: as §1
# [15] = molecular target: Neu5Ac(a2-6)Gal(b1-4)GlcNAc(b1-3)[Neu5Ac(a2-6)Gal(b1-4)GlcNAc(b1-6)]GalNAc
# Procedure, shortened: as §1
# [16] = molecular target: Neu5Ac(a2-6)Gal(b1-4)GlcNAc6S
# Procedure, shortened: as §1
# [17] = molecular target: Neu5Ac(a2-6)GalNAc(b1-4)GlcNAc
# Procedure, shortened: as §1
# [18] = molecular target: Neu5Ac(a2-8)Neu5Ac(a2-8)Neu5Ac(a2-3)Gal(b1-4)Glc
# Procedure, shortened: as §1
# [19] = molecular target: Neu5Ac(a2-8)Neu5Ac(a2-8)Neu5Ac(a2-3)[GalNAc(b1-4)]Gal(b1-4)Glc
# Procedure, shortened: as §1
binder,measurement,setting,value
B1,glycan array binding signal (z-score),[1],4.36
same,glycan array binding signal (z-score),[2],3.94
same,glycan array binding signal (z-score),[3],4.48
same,glycan array binding signal (z-score),Gal3S(b1-3)GlcNAc,-0.276
same,glycan array binding signal (z-score),Gal6P(b1-4)GlcNAc,-0.218
same,glycan array binding signal (z-score),GalNAc(b1-3)GalNAc,-0.254
same,glycan array binding signal (z-score),[4],3.89
same,glycan array binding signal (z-score),GalNAc3S(b1-4)GlcNAc3S,-0.255
same,glycan array binding signal (z-score),[5],-0.254
same,glycan array binding signal (z-score),[6],6.07
same,glycan array binding signal (z-score),[7],-0.248
same,glycan array binding signal (z-score),[8],-0.246
same,glycan array binding signal (z-score),[9],0.055
same,glycan array binding signal (z-score),MurNAc(b1-4)GlcNAc,-0.259
same,glycan array binding signal (z-score),[10],-0.241
same,glycan array binding signal (z-score),[11],-0.215
same,glycan array binding signal (z-score),[12],-0.261
same,glycan array binding signal (z-score),[13],-0.223
same,glycan array binding signal (z-score),[14],-0.261
same,glycan array binding signal (z-score),[15],-0.255
same,glycan array binding signal (z-score),[16],-0.289
same,glycan array binding signal (z-score),[17],-0.301
same,glycan array binding signal (z-score),[18],-0.272
same,glycan array binding signal (z-score),[19],-0.234
